Data: ChEMBL document CHEMBL1157539, “Thousands of chemical starting points for antimalarial lead identification” (Nature, 2010)

Test system: HepG2
Test: GSK_TCMDC: Percent inhibition of human HepG2 cell line. Test compounds present at 10uM.
Format: functional

Row | Structure (SMILES) | Inhibition [%]
1 | CCN(CCO)Cc1ccc(-c2ccc(NS(=O)(=O)c3cccc4cccnc34)cc2)cc1.O=C(O)C(F)(F)F | 25
2 | O=C1Nc2ccccc2/C1=N/NC(=S)N1CCOCC1 | 51
3 | O=C(/C=C/c1ccc2ccccc2c1)NCCCCCN1CCC(c2c[nH]c3ccccc23)CC1 | 18
4 | Cl.N=C(N)c1cccc(OCCCOc2cccc(NC(=O)Nc3ccc([N+](=O)[O-])cc3)c2)c1 | 16
5 | COc1ccc(NC(=O)c2ccc(-c3nc(-c4cccc(C(F)(F)F)c4)cs3)cc2)cc1N1CCN(C)CC1 | 29
6 | Cc1cc(N[C@@H](Cc2ccccc2)C(=O)NC2CCCC2)nc(NCC2CCCCC2)n1.O=C(O)C(F)(F)F | 18
7 | Cc1ccccc1/N=C1\NC(=S)N(c2cccc(C(F)(F)F)c2)C12CCC(C(C)(C)C)CC2 (stereo not drawn) | 9
8 | COc1ccc(Cl)cc1N1CCN(CCCNC(=O)c2ccc(-c3nc4cc(Cl)c(C)cc4[nH]3)s2)CC1 | 0
9 | O=C(Nc1cccc(-c2ccc(-c3nc4cc(C(F)(F)F)ccc4[nH]3)cc2)c1)c1ccncc1 | 79
10 | COc1cc2nc(N3CCC(CNC(=O)c4ccc(-c5ccccc5)cc4)CC3)nc(N)c2cc1OC | 11
11 | COc1ccc(-c2ccc(NC(=O)c3cccc(F)c3)cc2)cc1CN1CCCN(C)CC1.O=C(O)C(F)(F)F | 32
12 | CCOC(=O)c1cc2c(CCN3C(=O)c4ccccc4C3=O)cn(C)c2cc1-c1ccncc1 | 99
13 | O=C(Nc1cccc(-c2ccc(-c3nc4cc(C(F)(F)F)ccc4[nH]3)s2)c1)c1ccncc1 | 79
